Assay [1] is described as follows: NCI Yeast Anticancer Drug Screen. Data for the rad50 strain (AID 155).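 Also: 0% = growth of vehicle-only cultures of the same strain.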 The settings on record: S. cerevisiae rad50 strain growth inhibition; at 50.0 µM; active compounds read high. In outline:
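Inhibition values express reduced yeast growth in compound-treated cultures relative to vehicle-treated controls.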

Assay [2] in a line: NCI Yeast Anticancer Drug Screen. Data for the mec2-1 strain (AID 157). The settings on record: S. cerevisiae mec2-1 strain, at 50.0 µM, active compounds read high. In a few lines:
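Vehicle-treated cultures served as reference for growth inhibition of compound-exposed mec2-1 yeast.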

A short description of assay [3]: NCI Yeast Anticancer Drug Screen. Data for the sgs1 mgt1 strain (AID 161).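 Also: 0% = growth of cultures given vehicle only.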 Particulars: S. cerevisiae sgs1 mgt1 strain, at 50.0 µM, active compounds read high. In a few lines: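 Test agents were incubated with a DNA-repair-mutant yeast strain. Growth was then read and compared against vehicle-treated controls.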
Assay [4] is described as follows: NCI Yeast Anticancer Drug Screen. Data for the cln2 rad14 strain (AID 165).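 Also: 0% = growth equal to vehicle treated cultures.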 Particulars: S. cerevisiae cln2 rad14 strain, at 50.0 µM, active compounds read high. In a few lines: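 Each compound was tested on cln2 rad14 yeast. Inhibition of growth was calculated against vehicle-exposed controls.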
The nature of assay [5]: NCI Yeast Anticancer Drug Screen. Data for the bub3 strain (AID 167). The settings on record: S. cerevisiae bub3 mutant strain, at 50.0 µM, active compounds read high. In outline: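 Steps: expose the mutant yeast strain to compound; grow alongside vehicle-treated cultures; measure growth; express inhibition against the vehicle cultures.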
A short description of assay [6]: NCI Yeast Anticancer Drug Screen. Data for the mlh1 rad18 strain (AID 175). The settings on record: S. cerevisiae mlh1 rad18 strain growth inhibition; at 50.0 µM; active compounds read high. In a few lines: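 Vehicle-treated cultures served as the reference for growth inhibition in a yeast strain carrying DNA damage repair alterations exposed to each compound.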

From PubChem BioAssay (NCI) come the findings set out here.

This is part of a sample that, as a whole, favours compounds with a hit. Of some 79,000 tested, about 15% had one in any assay. Unmarked numbers belong to inactive results. Activity calls are given as the source filed them. Rule as the data show it: active = growth inhibition above about 70%; inactive = the rest.

As to `S=C(Nc1ccccc1)Nc1nc(-c2ccccc2)c(N=Nc2ccccc2)s1`, the growth inhibition in assay [1] was 29.8%; in assay [2], -1%; in assay [3] it was 4.05%; in assay [4] it was 10.1%; in assay [5], 12.9%; in assay [6], 2%.
For `COc1ccc(Br)cc1/C=N/N=C/c1cc(Br)ccc1OC`, the growth inhibition in assay [1] is -0.2%; in assay [2] it was -21.6%; in assay [3], 1.5%; in assay [4], 20.9%; in assay [5] it was 21.5%; in assay [6], 23.4%.
For `OCC(O)C(OC1OC(CO)C(O)C(O)C1O)C(O)c1cnn(-c2ccccc2)n1` (configuration not stated), the growth inhibition in assay [1] is -0.05%; in assay [2] it was 8.6%; in assay [3], -24.3%; in assay [4] it was -14.7%; in assay [5], -1.5%; in assay [6], 15.2%.
As to `Nc1cccc2c1C(=O)c1cccc(Nc3ccc4c(c3)C(=O)c3ccccc3C4=O)c1C2=O`, the growth inhibition is -2.95% in assay [1]; -2.7% in assay [2]; 5.55% in assay [3]; 47.9% in assay [4]; -14.2% in assay [5]; 32.9% in assay [6].
`OCC1OC(OC2CC3C(OC4OC(CO)C(O)C(O)C4O)CC(O)CC3OC2c2ccc(O)cc2)C(O)C(O)C1O` (configuration not stated): the growth inhibition was 18.1% in assay [1]; 16.2% in assay [2]; 21% in assay [3]; 14.5% in assay [4]; 11.8% in assay [5]; 16.1% in assay [6].
For the compound `CCCCCCCCCCCCCC(=O)Oc1ccc2ccccc2c1`, the growth inhibition is -4.05% in assay [1]; 3.5% in assay [2]; -3.85% in assay [3]; 5.7% in assay [4]; -10.1% in assay [5]; 8.7% in assay [6].
In the case of `N#C/C(N)=C(\C#N)N=CNc1ccc(N)cc1`, the growth inhibition in assay [1] was -32.8%; in assay [2] it was -31.1%; in assay [3], -22.2%; in assay [4], 23%; in assay [5], 1.4%; in assay [6] it was -10.9%.
For `Cc1cc(C(=O)O)c(C(=O)O)c(=O)[nH]1`, the growth inhibition in assay [1] was 0.6%; in assay [2], 5.8%; in assay [3] it was 0.3%; in assay [4], 7.1%; in assay [5], -1.05%; in assay [6] it was -13.9%.
With `Nc1nc(=O)n(CCCOc2cccc(Cl)c2)cc1-c1ccc(Cl)c(Cl)c1`, the growth inhibition in assay [1] was 52.6%; in assay [2], 49.4%; in assay [3] it was 52.2%; in assay [4], 68.8%; in assay [5] it was 87% (active); in assay [6], 51.5%.
Consider `Cc1cc(NC(=O)CCc2ccc(N3C(N)=NC(N)=NC3(C)C)cc2)ccc1S(=O)(=O)O`, for which the growth inhibition was 38.1% in assay [1]; -5.55% in assay [2]; 8.05% in assay [3]; -14.4% in assay [4]; 2.05% in assay [5]; -5.55% in assay [6].
Regarding `COC(=O)/C(C#N)=C/c1cccnc1`, the growth inhibition in assay [1] was -10.1%; in assay [2], -7.65%; in assay [3], 6%; in assay [4], -61.1%; in assay [5], -5.45%; in assay [6], -15.7%.
Turning to `N#CCCCN1C(=O)c2ccccc2C1=O`, the growth inhibition in assay [1] is -22.1%; in assay [2] it was -18.9%; in assay [3] it was -8.25%; in assay [4] it was 21%; in assay [5], -15.5%; in assay [6] it was -18.4%.
For `Nc1cc(Cl)c(N)c(Cl)c1`, the growth inhibition is 1.8% in assay [1]; -21.6% in assay [2]; -9.65% in assay [3]; 14.1% in assay [4]; -19.4% in assay [5]; -0.9% in assay [6].
For `N#Cc1nc(CC(=O)c2ccccc2Cl)c(CC(=O)c2ccccc2Cl)nc1C#N`, the growth inhibition in assay [1] is 22.4%; in assay [2], 20.1%; in assay [3] it was 5.6%; in assay [4] it was 25.4%; in assay [5], 13.4%; in assay [6], 19.4%.
Turning to `C/C(=N\N=P(c1ccccc1)(c1ccccc1)c1ccccc1)C(C)(C)C`, the growth inhibition in assay [1] was 8.35%; in assay [2], 10.2%; in assay [3], 1.75%; in assay [4] it was 11.9%; in assay [5], 4.5%; in assay [6], 31.7%.
For `CC(C)=Cc1cc(-c2cc(C=C(C)C)on2)no1`, the growth inhibition in assay [1] is 8.1%; in assay [2] it was -7.05%; in assay [3] it was 3.85%; in assay [4] it was 1.15%; in assay [5], -8%; in assay [6], 4%.
As for `O=C1NC(=O)C(c2ccc(Cl)cc2)N1` (configuration not stated), the growth inhibition in assay [1] is 0%; in assay [2], -10.8%; in assay [3], -6.3%; in assay [4] it was -5.3%; in assay [5], -3.75%; in assay [6], -15.2%.
In the case of `O=[N+]([O-])c1ccc(-c2ccccc2-c2ccccc2)cc1`, the growth inhibition in assay [1] was 3.9%; in assay [2], -2.8%; in assay [3] it was 8.25%; in assay [4], -38.1%; in assay [5], 3.5%; in assay [6], -22.9%.
As to `O=C=Nc1ccc(Cc2ccc(N=C=O)cc2)cc1` (tested in a mixture with another compound), the growth inhibition is -6.55% in assay [1]; -1.5% in assay [2]; -12.2% in assay [3]; 8.95% in assay [4]; -0.5% in assay [5]; 14.3% in assay [6].
In the case of `Cc1ccc(-c2ccc(C)cc2)cc1`, the growth inhibition was -31.2% in assay [1]; -38% in assay [2]; -22.2% in assay [3]; -11.1% in assay [4]; -36.9% in assay [5]; -11.1% in assay [6].
`Cc1cccc(C)c1NC(=O)C(=O)C(C(=O)c1ccccc1-c1ccccc1)C1OC(=O)c2ccccc21` (configuration not stated): the growth inhibition in assay [1] was 26.6%; in assay [2] it was 15.4%; in assay [3] it was 12.2%; in assay [4], -29.6%; in assay [5], 2.2%; in assay [6], 23.6%.
Take `O=c1[nH]nc(Cc2ccc(Cl)cc2)n1CCO`: the growth inhibition in assay [1] is 8.2%; in assay [2], 5.95%; in assay [3], 19.6%; in assay [4], 3.75%; in assay [5], 5.85%; in assay [6] it was -21.1%.
On to `CCCCOP(=O)(OCCCC)/C(C#N)=C/c1ccco1`, for which the growth inhibition in assay [1] was -67.7%; in assay [2], -65.6%; in assay [3], -50.1%; in assay [4], -42.1%; in assay [5], -29.8%; in assay [6], -79.4%.
On to `CCc1nnc(CC)n1N1C(=O)CCC1=O`, for which the growth inhibition in assay [1] is 24.1%; in assay [2] it was 28.1%; in assay [3] it was 26.2%; in assay [4], 11.1%; in assay [5] it was 24.8%; in assay [6], 21.7%.
On to `CCOC(=O)C1=CN(Cc2ccccc2)C2ON=C(c3ccc(Cl)cc3)C2C1` (configuration not stated), for which the growth inhibition in assay [1] was 0.05%; in assay [2], 2.3%; in assay [3], -11.8%; in assay [4], -2.35%; in assay [5], -0.75%; in assay [6] it was -0.6%.
As to `O=C(O)C1CCCCC1C(=O)O.[NH-]C1CCC1.[NH2-].[Pt+2]` (configuration not stated), the growth inhibition in assay [1] was 99.2% (active); in assay [2], 99.3% (active); in assay [3], 99.4% (active); in assay [4] it was 99.3% (active); in assay [5] it was 99% (active); in assay [6], 99.1% (active).
Turning to `COC(C(N)=O)c1ccccc1` (configuration not stated), the growth inhibition is -9.8% in assay [1]; -11.3% in assay [2]; -16.4% in assay [3]; -8% in assay [4]; 8.7% in assay [5]; -3.45% in assay [6].
As for `CC(=O)OCC1OC(N2C(S)=C(C#N)C(c3ccco3)C(C(C)=O)=C2c2ccccc2)C(OC(C)=O)C(OC(C)=O)C1OC(C)=O` (configuration not stated), the growth inhibition was 21.4% in assay [1]; 15.4% in assay [2]; -0.25% in assay [3]; -7.4% in assay [4]; -19.4% in assay [5]; -6.15% in assay [6].
As for `Oc1c(Cl)c(Cl)c(O)c2ccccc12`, the growth inhibition is -3.7% in assay [1]; -0.95% in assay [2]; 7.15% in assay [3]; 44.2% in assay [4]; 8.1% in assay [5]; -52.9% in assay [6].
Turning to `O=CC(=O)c1ccc(Cl)cc1`, the growth inhibition was 1.9% in assay [1]; 5.5% in assay [2]; 8.4% in assay [3]; 31.1% in assay [4]; -9.5% in assay [5]; 14.8% in assay [6].
Take `CN(C)C1=NC(c2ccccc2)(c2ccccc2)C(=O)N1`: the growth inhibition is -17.4% in assay [1]; -8.15% in assay [2]; -3.15% in assay [3]; -40.5% in assay [4]; -6.35% in assay [5]; -23.4% in assay [6].
In the case of `CCN(CC)Cc1cc(Nc2ccnc3ccc4nn(C)nc4c23)ccc1O`, the growth inhibition in assay [1] is -16.4%; in assay [2], -19.4%; in assay [3], -28.1%; in assay [4] it was 4.45%; in assay [5] it was 6.65%; in assay [6], -1.75%.
For `CC(C)CC(=O)OC1=C(O)C(=O)C(OC(=O)CC(C)C)=C(O)C1=O`, the growth inhibition in assay [1] is -5.45%; in assay [2], -13.7%; in assay [3] it was 2.1%; in assay [4], -62.4%; in assay [5], 0.1%; in assay [6], 5.65%.
For the compound `Cc1ccc(NC(=O)Oc2ccccc2C(=O)OCc2ccccc2)cc1`, the growth inhibition was 5.3% in assay [1]; 7.1% in assay [2]; 6.25% in assay [3]; 20.1% in assay [4]; 8.25% in assay [5]; 1.25% in assay [6].
Take `CCNc1nnc(N=Nc2ccccc2)s1`: the growth inhibition was 0.5% in assay [1]; 12.8% in assay [2]; 13.4% in assay [3]; -2% in assay [4]; 7.55% in assay [5]; 3.65% in assay [6].
Consider `O=C(c1ccccc1Cl)N1CCN(c2ccccc2)CC1`, for which the growth inhibition in assay [1] was 12.9%; in assay [2], -3.4%; in assay [3], 0%; in assay [4] it was -28.5%; in assay [5] it was 9.55%; in assay [6] it was -6.85%.
On to `C[C@H]1S[C@H](c2c(F)cccc2F)n2c1nc1ccccc12`, for which the growth inhibition in assay [1] was 9.5%; in assay [2] it was -10.6%; in assay [3] it was 43.8%; in assay [4], -0.25%; in assay [5], 26.6%; in assay [6], 35%.
